# Measurements from the supplement of paper PMC6555819.
# How the values were obtained:
# Test in all cases: PBM binding z-score (relative to random genomic background probes); higher = stronger binding; sequences stand for … in GC…GCGATTGACAGCGTAGAATGAAGG
# [1] = system: PPARg:RXRa DBDmut IVT, anti-RXR (DBD mutation: RXRa K156A/R161A, NR concentration 270 nM, RXRa partner concentration 90 nM)
# Procedure, shortened: (§1)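 Scanned fluorescence from custom Agilent 4×180K protein-binding microarrays was regression-normalized. Binding z-scores use random background probes as reference. Ligand-free nuclear receptor dimers were incubated on the arrays for 1 h and detected with antibodies against each partner (one per run).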
# [2] = system: PPARg:RXRa IVT, anti-PPARg (NR concentration 270 nM, RXRa partner concentration 90 nM)
# Procedure, shortened: as §1
# [3] = system: PPARg DBDmut:RXRa IVT, anti-PPARg (DBD mutation: PPARg1 K132A/R137A, NR concentration 270 nM, RXRa partner concentration 90 nM)
# Procedure, shortened: as §1
# [4] = system: PPARg DBDmut IVT, anti-PPARg (DBD mutation: PPARg1 K132A/R137A, NR concentration 270 nM)
# Procedure, shortened: as §1
# [5] = system: PPARg homodimer (NR concentration 180 nM)
# Procedure, shortened: as §1
# [6] = system: PXR:RXRa (NR concentration 270 nM, RXRa partner concentration 90 nM)
# Procedure, shortened: as §1
# [7] = system: PXR homodimer (NR concentration 270 nM)
# Procedure, shortened: as §1
# [8] = system: RARa:RXR (NR concentration 270 nM, RXRa partner concentration 90 nM)
# Procedure, shortened: as §1
# [9] = system: RARa homodimer (NR concentration 270 nM)
# Procedure, shortened: as §1
# [10] = system: RARb:RXRa (NR concentration 270 nM, RXRa partner concentration 90 nM)
# Procedure, shortened: as §1
# [11] = system: RARb homodimer (NR concentration 270 nM)
# Procedure, shortened: as §1
# [12] = system: RARg:RXRa (NR concentration 270 nM, RXRa partner concentration 90 nM)
# Procedure, shortened: as §1
# [13] = system: RARg homodimer (NR concentration 270 nM)
# Procedure, shortened: as §1
# [14] = system: RXRa DBDmut IVT, anti-RXR (DBD mutation: RXRa K156A/R161A, NR concentration 90 nM)
# Procedure, shortened: as §1
# [15] = system: RXRa homodimer (NR concentration 180 nM)
# Procedure, shortened: as §1
# [16] = system: THRa:RXRa (NR concentration 90 nM, RXRa partner concentration 90 nM)
# Procedure, shortened: as §1
# [17] = system: THRa homodimer (NR concentration 90 nM)
# Procedure, shortened: as §1
# [18] = system: VDR homodimer (NR concentration 270 nM)
# Procedure, shortened: as §1
Sequence,PBM binding z-score [1],PBM binding z-score [2],PBM binding z-score [3],PBM binding z-score [4],PBM binding z-score [5],PBM binding z-score [6],PBM binding z-score [7],PBM binding z-score [8],PBM binding z-score [9],PBM binding z-score [10],PBM binding z-score [11],PBM binding z-score [12],PBM binding z-score [13],PBM binding z-score [14],PBM binding z-score [15],PBM binding z-score [16],PBM binding z-score [17],PBM binding z-score [18]
CAAACTAGGTCAAGGTCAAAGTCGGTTTGTGCCA,8.86,8.63,3.11,0.796,3.64,5.25,2.25,5.33,2.13,5.19,5.13,6.18,6.97,3.21,6.34,4.35,3.74,4.46
TCGAGTAGGTTAGTCCGGGCATTCAGCCAACATA,1.83,1.17,-0.501,-0.393,-0.627,-0.337,-0.362,-0.0826,-1.14,0.232,0.125,-0.242,-0.282,0.0956,-0.186,0.527,-0.31,-0.163
CCGACTGGGGCATGGTTACCATAACGCACAGCCA,2.18,2.5,-0.776,-0.933,-0.129,-0.696,-0.585,-0.433,-0.847,0.396,-0.189,-0.0426,0.399,-0.99,-0.131,-0.641,-0.739,-0.781
CATACAGGGTCTGCTAGGCCAGAGTAGGGACGGC,-0.963,-0.162,-0.142,-0.562,0.266,-0.649,-0.0998,-0.482,0.212,0.183,-0.0672,-0.0355,0.276,-0.952,0.034,0.13,-0.32,-0.486
CGTCCAAGGTCAGAGGTCAGTGAAGAGATGACGG,2.44,4.65,0.388,-0.499,3.51,5.72,1.13,7.11,0.938,5.55,5.38,7.02,7.05,2.66,7.78,4.58,2.42,2.61
ACTAGCAGGCCAAGTGTGGGTCACTCAAACAAAG,2.05,2.79,-0.334,-0.527,0.309,0.546,-0.107,1.35,-1.55,1.79,2.25,2.53,1.51,-0.502,0.982,1.44,-0.207,-0.135
CCTCACGGGTCACGAGGTTATAGCACGACGAGCG,1.87,3.65,0.599,-0.0554,3.5,4.4,0.143,5.63,0.537,4.43,3.79,5.79,5.33,1.43,6.4,3.36,1.24,2.22
CCTAGCAGGCCAGGGTCACTCATGCATTTCGCTT,-0.158,1.27,-1.04,-1.56,0.688,2.19,-0.121,2.67,-0.129,2.38,2.68,2.82,1.97,0.745,2.96,2.79,1.04,1.31
GCTTACGGGTCAAAGGTTATAGCCTGAATAGAAT,4.87,6.32,0.778,1.43,7.84,6.26,0.103,8.66,-0.0748,4.65,3.15,6.87,4.5,2.7,9.3,4.01,-0.0478,1.65
AGAGTGAGGTTATTAAGATCAGGGAATTGCGGTC,0.817,0.889,0.661,0.468,2.05,1.43,1.67,1.5,1.44,1.7,1.42,1.12,0.991,1.56,1.82,2.12,1.33,1.97
CGTCAAAGTTCTACTAAGGTAACGTAAAGCACGC,0.0553,0.848,0.246,0.834,0.249,0.134,-0.028,0.398,-0.131,0.603,0.428,0.172,0.53,0.53,0.138,3.7,1.49,0.165
CCTAGTCGGTCAGGAGGTCACACACCGGATATGA,2.85,4.85,0.312,0.324,4.25,4.34,1.2,5.23,2.27,4.25,4.67,5.93,5.46,0.219,4.75,3.37,2.55,2.83
TCATATAGGTAATACAGGTGAACGTCGGCATCTA,4.33,3.64,1.21,1.68,1.2,0.756,0.663,1.55,2.19,0.705,0.903,0.819,0.771,1.86,1.55,1.18,0.563,0.482
ATCGAAAGGTAGACGAGGTGAGTATACACCGTTT,0.012,0.628,0.703,0.518,0.162,-0.0156,-0.144,0.31,0.224,0.438,0.107,0.927,0.758,-0.531,0.582,2.01,0.239,-0.467
ATCTCTAGGTAAAGATAGTTCAGTGAATGCAAAT,2.16,1.66,1.03,1.61,0.566,0.795,0.763,0.643,0.47,0.654,0.887,0.422,0.748,-0.0413,0.163,0.71,0.0896,0.419
